# Data published in PubChem BioAssay AID1159580 (chemical genetic matrix, 2015).
# In all, about 5,500 compounds went through this assay and about 2,000 (36%) were called active. Roughly 18% stayed inconclusive and do not appear here. Some of the results follow. Unmarked numbers belong to inactive results. Rule as the data show it: active = normalized growth mostly below about 0.91 (no sharp cut-off); inconclusive = no clear call, values can overlap the other calls; inactive = mostly above about 0.92.
# Assay: chemical genetic growth profiling, strain panel (AID 1159580);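 also: tested at 20 µM; growth read once vehicle control cultures reached saturation at 30 °C; 1 = growth at the plate median or of vehicle wells; lower values mean less growth of the strain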
# Settings: S. cerevisiae deletion strains, growth OD
# [1] = locus YDL101C, strain DUN1, hits give low values
# [2] = locus YHR030C, strain SLT2, hits give low values
# [3] = locus YAL013W, strain DEP1, hits give low values
# [4] = locus YBR229C, strain ROT2, hits give low values
# [5] = locus YCL061C, strain MRC1, hits give low values
# [6] = locus YDR150W, strain NUM1, hits give low values
# [7] = locus YEL061C, strain CIN8, hits give low values
# [8] = locus YGR078C, strain PAC10, hits give low values
# [9] = locus YHR087W, strain rtc3, hits give low values
# [10] = locus YJR075W, strain HOC1, hits give low values
# [11] = locus YKL190W, strain CNB1, hits give low values
# [12] = locus YLR039C, strain RIC1, hits give low values
# [13] = locus YLR058C, strain SHM2 (second series), hits give low values
# [14] = locus YLR085C, strain ARP6, hits give low values
# [15] = locus YLR262C, strain YPT6, hits give low values
# [16] = locus YML094W, strain GIM5, hits give low values
# [17] = locus YMR219W, strain ESC1, hits give low values
# [18] = locus YMR263W, strain SAP30, hits give low values
# [19] = locus YNL153C, strain GIM3, hits give low values
# [20] = locus YNL298W, strain CLA4 (second series), hits give low values
# [21] = locus YNL322C, strain KRE1, hits give low values
# [22] = locus YNR030W, strain Alg12, hits give low values
# [23] = locus YPL055C, strain LGE1, hits give low values
# [24] = locus YPL241C, strain CIN2, hits give low values
# [25] = locus YPR135W, strain CTF4, hits give low values
structure (smiles),measurement,setting,value
COc1cc(Cl)c(NS(=O)(=O)c2cc(Br)c(Br)s2)c(OC)c1,normalized growth,"locus YAR019C, strain CDC15, hits give low values",0.96
same,normalized growth,"locus YBL105C, strain PKC1, hits give low values",0.977
same,normalized growth,"locus YBR135W, strain CKS1, hits give low values",0.967
same,normalized growth,"locus YBR136W, strain MEC1, hits give low values",0.977
same,normalized growth,"locus YBR160W, strain CDC28, hits give low values",0.958
same,normalized growth,"locus YDL017W, strain CDC7, hits give low values",0.978
same,normalized growth,"locus YDL028C, strain MPS1, hits give low values",0.96
same,normalized growth,[1],0.977
same,normalized growth,"locus YDL108W, strain KIN28, hits give low values",0.957
same,normalized growth,"locus YDL132W, strain cdc53, hits give low values",0.954
same,normalized growth,"locus YDL214C, strain PRR2, hits give low values",0.916
same,normalized growth,"locus YDR052C, strain DBF4, hits give low values",0.988
same,normalized growth,"locus YDR054C, strain cdc34, hits give low values",0.953
same,normalized growth,"locus YDR226W, strain ADK1, hits give low values",0.962
same,normalized growth,"locus YDR477W, strain SNF1, hits give low values",0.904
same,normalized growth,"locus YER123W, strain YCK3, hits give low values",0.898
same,normalized growth,"locus YER133W, strain GLC7, hits give low values",0.918
same,normalized growth,"locus YFL009W, strain cdc4, hits give low values",0.948
same,normalized growth,"locus YFL029C, strain CAK1, hits give low values",0.956
same,normalized growth,"locus YFR003C, strain YPI1, hits give low values",0.973
same,normalized growth,"locus YFR019W, strain FAB1, hits give low values",0.964
same,normalized growth,"locus YFR028C, strain CDC14, hits give low values",0.949
same,normalized growth,"locus YGR040W, strain KSS1, hits give low values",0.888
same,normalized growth,"locus YGR052W, strain FMP48, hits give low values",0.923
same,normalized growth,"locus YGR092W, strain DBF2, hits give low values",0.831
same,normalized growth,[2],0.664 (active)
same,normalized growth,"locus YHR079C, strain IRE1, hits give low values",0.905
same,normalized growth,"locus YHR082C, strain KSP1, hits give low values",0.924
same,normalized growth,"locus YHR205W, strain SCH9, hits give low values",0.933
same,normalized growth,"locus YIL147C, strain SLN1, hits give low values",0.961
same,normalized growth,"locus YJL095W, strain BCK1, hits give low values",0.885
same,normalized growth,"locus YJL128C, strain PBS2, hits give low values",0.923
same,normalized growth,"locus YJL157C, strain FAR1, hits give low values",0.919
same,normalized growth,"locus YJR016C, strain ILV3, hits give low values",0.972
same,normalized growth,"locus YJR066W, strain TOR1 (second series), hits give low values",0.858
same,normalized growth,"locus YJR066W, strain TOR1, hits give low values",0.896
same,normalized growth,"locus YKL048C, strain ELM1, hits give low values",0.969
same,normalized growth,"locus YKL067W, strain YNK1, hits give low values",0.9
same,normalized growth,"locus YKL101W, strain HSL1, hits give low values",0.917
same,normalized growth,"locus YKL193C, strain SDS22, hits give low values",0.959
same,normalized growth,"locus YKL203C, strain TOR2, hits give low values",0.986
same,normalized growth,"locus YLR113W, strain HOG1, hits give low values",0.815 (active)
same,normalized growth,"locus YLR133W, strain CKI1, hits give low values",0.959
same,normalized growth,"locus YLR403W, strain SFP1, hits give low values",0.922
same,normalized growth,"locus YML070W, strain DAK1, hits give low values",0.916
same,normalized growth,"locus YMR001C, strain CDC5, hits give low values",0.969
same,normalized growth,"locus YMR205C, strain PFK2 (second series), hits give low values",0.948
same,normalized growth,"locus YMR277W, strain FCP1, hits give low values",0.946
same,normalized growth,"locus YNL006W, strain LST8, hits give low values",0.955
same,normalized growth,"locus YNL020C, strain ARK1, hits give low values",0.931
same,normalized growth,"locus YNL161W, strain CBK1, hits give low values",0.97
same,normalized growth,"locus YNL183C, strain NPR1, hits give low values",0.904
same,normalized growth,"locus YNL207W, strain RIO2, hits give low values",0.962
same,normalized growth,"locus YNL222W, strain SSU72, hits give low values",0.95
same,normalized growth,"locus YNL307C, strain MCK1 (second series), hits give low values",0.902
same,normalized growth,"locus YOL078W, strain AVO1, hits give low values",0.96
same,normalized growth,"locus YOL136C, strain PFK27, hits give low values",0.901
same,normalized growth,"locus YOR061W, strain CKA2, hits give low values",0.912
same,normalized growth,"locus YOR119C, strain RIO1, hits give low values",0.918
same,normalized growth,"locus YOR231W, strain MKK1, hits give low values",0.908
same,normalized growth,"locus YOR329C, strain SCD5, hits give low values",0.965
same,normalized growth,"locus YPL031C, strain PHO85, hits give low values",0.894
same,normalized growth,"locus YPL153C, strain RAD53, hits give low values",0.866
same,normalized growth,"locus YPL204W, strain HRR25, hits give low values",0.868
same,normalized growth,"locus YPL209C, strain IPL1, hits give low values",0.976
same,normalized growth,"locus YPL256C, strain CLN2, hits give low values",0.856 (active)
same,normalized growth,"locus YPR025C, strain CCL1, hits give low values",0.968
same,normalized growth,"locus YPR106W, strain ISR1, hits give low values",0.954
same,normalized growth,"locus YPR111W, strain DBF20, hits give low values",0.938
same,normalized growth,"strain NNK1, hits give low values",0.975
same,normalized growth,"strain TSCII, hits give low values",0.963
COc1ccc(OC)c(S(=O)(=O)NCc2c(F)cccc2Cl)c1,normalized growth,[3],0.994
same,normalized growth,[4],1.01
same,normalized growth,[5],1.01
same,normalized growth,[1],1.02
same,normalized growth,[6],0.985
same,normalized growth,[7],1.04
same,normalized growth,[8],1.02
same,normalized growth,[2],1.02
same,normalized growth,[9],1
same,normalized growth,[10],1.01
same,normalized growth,[11],1.01
same,normalized growth,[12],0.928
same,normalized growth,[13],1.02
same,normalized growth,[14],1.02
same,normalized growth,[15],0.893
same,normalized growth,[16],0.992
same,normalized growth,[17],1.01
same,normalized growth,[18],1.01
same,normalized growth,"locus YMR307W, strain GAS1, hits give low values",1.09
same,normalized growth,[19],0.993
same,normalized growth,[20],1.02
same,normalized growth,[21],1.01
same,normalized growth,[22],1.02
same,normalized growth,"locus YOL006C, strain TOP1, hits give low values",0.98
same,normalized growth,[23],1.02
same,normalized growth,[24],1.01
same,normalized growth,[25],1.01
O=S(=O)(c1cc(Br)c(Br)s1)N1CCCCC1,normalized growth,[3],1.01
same,normalized growth,[4],0.993
same,normalized growth,[5],0.967
same,normalized growth,[1],0.963
same,normalized growth,"locus YDL134C, strain PPH21, hits give low values",1.02
same,normalized growth,[6],1.01
same,normalized growth,[7],1.01
same,normalized growth,[8],1.01
same,normalized growth,"locus YGR229C, strain SMI1, hits give low values",0.984
same,normalized growth,[2],1.14
same,normalized growth,[9],1.03
same,normalized growth,"locus YJR043C, strain POL32, hits give low values",0.964
same,normalized growth,[10],1.01
same,normalized growth,[11],1.02
same,normalized growth,[12],0.942
same,normalized growth,[13],1.01
same,normalized growth,[14],1.02
same,normalized growth,[15],0.991
same,normalized growth,[16],1
same,normalized growth,[17],1
same,normalized growth,[18],1
same,normalized growth,[19],0.955
same,normalized growth,[20],1.02
same,normalized growth,[21],1.02
same,normalized growth,[22],1.03
same,normalized growth,[23],0.946
same,normalized growth,[24],1
same,normalized growth,[25],1.04
